Here are results for 69 molecules from PubChem BioAssay AID1259422 (The Scripps Research Institute Molecular Screening Center, 2018).

Out of some 640,000 compounds screened, about 9,300 (1.5%) were called active. Many of the other results were omitted from the sample, so actives are more common in it than they were. Values without a mark were called inactive. No stated cut-off is given here; in the data, active means inhibition above about 32%; inactive means the rest.

This test is described as follows: TEAD-YAP interaction inhibition, primary screen, TEAD-YAP interaction inhibitor project, luminescence, HEK-TIYL cells (AID 1259422).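 Further: 0% = median of test compound wells and 100% = reference inhibitor wells.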 As to conditions: TEAD-Gal4/YAP UAS-luciferase luminescence, at 9.12 µM, hits give high values.
The term inhibition denotes the change of the read-out against control, counted positive when it falls. As to `O=C1c2cccnc2C(=O)N1CNc1ccccc1`, the inhibition was 2.66%.

Turning to `CCOC(=O)Cn1c(=O)c2c(nc3n2CC(C)CN3c2ccccc2C)n(C)c1=O` (centres undefined), the inhibition is 2.64%.

`CC(=O)NCCCc1ccc(-c2csc(N)n2)cc1`: the inhibition is 56.7% (active).

In the case of `CC(=O)Nc1nc2cc([N+](=O)[O-])c(C)cc2s1`, the inhibition was -21.7%.

In the case of `COC(=O)CCC(=O)N1CCC(Oc2ccc(C(=O)NCCc3ccccc3)cc2)CC1`, the inhibition was 5.68%.

As for `O=C(Nc1ccc(N2CCC(N3CCN(CCO)CC3)CC2)cc1)c1cccc(Cl)c1`, the inhibition was -1.49%.

Take `COc1ccccc1N1CCN(C(=O)CSc2nc3ccsc3c(=O)n2CCc2ccccc2)CC1`: the inhibition was 43.9% (active).

Consider `CCN1CCSc2ccc(C(=O)NCCCOC)cc21`, for which the inhibition is 0.64%.

Take `COc1ccc(/C=C2/N=C(c3cccc4ccccc34)OC2=O)c(OC)c1OC`: the inhibition is -1.88%.

As to `COc1cc(Nc2ccnc(Nc3ccncc3)n2)cc(OC)c1OC`, the inhibition was 3.91%.

For `COc1cc(C(=O)NC(c2ccccc2Cl)c2cc([N+](=O)[O-])c3cccnc3c2O)cc(OC)c1OC` (centres undefined), the inhibition is -0.41%.

As to `O=C(Nc1nc(-c2ccc(F)cc2)cs1)c1cc([N+](=O)[O-])ccc1Cl`, the inhibition is 42% (active).

As to `CN(C)c1nc(N)nc(CSc2ccccn2)n1`, the inhibition is -4.14%.

For `COc1ccc(/C=C2N=C(/C=C/c3ccc(Cl)cc3Cl)OC\2=O)cc1OC(C)=O`, the inhibition was -1.28%.

As to `CCCC1(C2CCN(C(=O)c3ccc(F)c(F)c3)CC2)NC(=O)N(CC2CCCO2)C1=O` (centres undefined), the inhibition is -9.71%.

`COc1cc(Nc2cc(C)nc(Nc3nc4ccccc4n3C)n2)cc(OC)c1OC`: the inhibition is 1.6%.

Turning to `COc1cc(CN2CCN(c3ccccc3OC)CC2)cc(OC)c1`, the inhibition is 4.91%.

Take `Cn1c(=O)cc(OCC(=O)NCCN2CCOCC2)c2ccccc21`: the inhibition was -3.6%.

Take `COc1cc2nc(/C=C/c3ccco3)oc(=O)c2cc1OC`: the inhibition was 0.76%.

Turning to `COCCOC(=O)C1=C(C)NC2=C(C(=O)CC(c3ccccc3)C2)C1c1cc(OC)ccc1OC` (centres undefined), the inhibition was 8.28%.

As to `OCCC1CCCCN1c1ccnc2c(-c3ccc(F)c(Cl)c3)cnn12` (centres undefined), the inhibition was 41.4% (active).

Turning to `Cc1ccc2nc(-c3ccncc3)cc(C(=O)Nc3ccc4c(c3)OCCO4)c2c1`, the inhibition is 43.3% (active).

Take `Cc1nc2c(c(=O)[nH]1)CN(Cc1cccn1C)CC2`: the inhibition was -16.9%.

Take `CC(C)(C)C(=O)Nc1scc(-c2ccc(Br)cc2)c1C(=O)O`: the inhibition was 38.7% (active).

`Cc1nc2ccccn2c1CN1CCN(CC(O)COCc2ccc(Cl)cc2)CC1` (centres undefined): the inhibition was 22.8%.

For the molecule `N#Cc1ccc(C23CC4CC(CC(C4)C2)C3)nc1SCC(=O)Nc1nc2ccccc2s1`, the inhibition is 3.55%.

In the case of `CC(=O)N1CCN(Cc2nc(-c3ccc(Cl)cc3)cs2)CC1`, the inhibition is 2.89%.

Regarding `NC1=NC(=Nc2ccc(N3CCCCC3)cc2)c2ccccc21`, the inhibition was 60.5% (active).

`O=C(CCc1ccccc1)NCCn1ncc2c(N3CCN(c4ncccn4)CC3)ncnc21`: the inhibition is -1.06%.

For the molecule `O=C(Nc1cccc(Cl)c1)Nc1noc2c1COc1ccccc1-2`, the inhibition was -1.02%.

In the case of `O=C(NCc1ccncc1)C(=O)NCC1OCCCN1S(=O)(=O)c1cccs1` (centres undefined), the inhibition is 0.25%.

Consider `O=C(Cn1c(=O)oc2cc(S(=O)(=O)NC3CCCC3)ccc21)N1CCCCCC1`, for which the inhibition is -0.34%.

As to `Brc1cccc(-c2cnc3ccc(NC4CCOCC4)nn23)c1`, the inhibition is 29.9%.

Take `CCOC(=O)C1(Cc2cccc(F)c2)CCN(CCO)CC1`: the inhibition was 2.96%.

Take `CCOc1ccc(CN2CCN(Cc3ccc(OC)c(OCC)c3)CC2)cc1`: the inhibition was -0.01%.

As to `CC1(C)CC(=O)C(N=Nc2cc(C(N)=O)c(Cl)cc2Cl)=C(O)C1`, the inhibition was -1.09%.

As for `CSc1nnc(-c2ccncc2)n1CCCN1CCCC1=O`, the inhibition was 58.9% (active).

As to `c1ccc(OCCNc2cc(-c3ccccc3)ncn2)cc1`, the inhibition was -25.8%.

`CC(=O)Nc1ccc(NC(=O)C(=O)NCc2ccc(F)cc2)cc1`: the inhibition is 0.35%.

Consider `CCc1ccc(OCC(=O)NCc2ccncc2)c(Br)c1`, for which the inhibition was -4.34%.

Regarding `COc1ccc(C(C)=O)c(OC(=O)Cc2cc(OC)c(OC)c(OC)c2)c1`, the inhibition was 12.9%.

Turning to `Cc1ccc(-n2ncc3c(NCc4ccco4)ncnc32)cc1`, the inhibition is -76.8%.

As to `O=C(N/N=C/c1ccc(O)c([N+](=O)[O-])c1)c1ccc2c(c1)OCO2`, the inhibition was -20.5%.

For the molecule `Cn1nccc1-c1cc(F)cc(-c2ccnc(Nc3ccc(-n4cnc(N5CCOCC5)n4)cc3)n2)c1`, the inhibition was 9.9%.

With `O=C(c1cccc2nc3ccccc3nc12)N1CCCCCC1`, the inhibition was -1.97%.

Take `Cc1cccc(C(=O)NCc2nnc(SCC(=O)N3N=C(c4cccs4)CC3c3ccc(F)cc3)n2C)c1` (centres undefined): the inhibition was 10.4%.

On to `Cc1nc2sc(-c3ccccc3)cc2c(=O)o1`, for which the inhibition was 41% (active).

Regarding `COC(=O)c1ccc(Nc2ncnc3nc[nH]c23)cc1`, the inhibition is 12.4%.

`N#Cc1cc(-c2ccnc(Nc3ccc(-n4cnc(-c5ccccn5)n4)cc3)n2)cc(N2CCOCC2)c1`: the inhibition is 43.5% (active).

Regarding `COc1ccc(OC(C)C(=O)Nc2cccc(Br)c2)cc1` (centres undefined), the inhibition is 5.3%.

In the case of `CC(=O)/C(C(=N)N1CCN(c2cccc(Cl)c2)CC1)=C(/C)O`, the inhibition is -6.64%.

Turning to `Cc1cccc(Nc2nc(-c3ccc(I)cc3)cs2)c1`, the inhibition was -33.1%.

In the case of `CC(=O)Nc1ccc(Nc2nc(N3CCC(N4CCOCC4)CC3)nc3c2ncn3-c2ccccc2)cc1`, the inhibition is 5.05%.

In the case of `COCCCNC(=O)Cn1cc(/C=C(\C#N)C(=O)NCc2ccco2)c2ccccc21`, the inhibition was 3.94%.

Regarding `COc1ccc(Cn2c(SCC(=O)NCCc3ccc(OC)c(OC)c3)nc3ccsc3c2=O)cc1`, the inhibition is 11.1%.

On to `COCCCNC(=O)/C(C#N)=C/c1cc(C)n(-c2cccc3ccccc23)c1C`, for which the inhibition is 47.1% (active).

For `COCCC(=O)NC(C)c1nnc2n1CCN(Cc1ccc(C)cc1)CC2` (centres undefined), the inhibition is 10.5%.

Take `O=C1Cc2cc(Nc3cc(Nc4ccccn4)c(C(F)(F)F)cn3)ccc2N1`: the inhibition was 22.7%.

In the case of `COc1ccccc1C1C(C(=O)N2CCCCC2)=C(C)Nc2nc3ccccc3n21` (centres undefined), the inhibition was 1.41%.

With `CNC(=O)c1cc(F)ccc1Nc1cc(Nc2ccc3[nH]ncc3c2)ncc1C(F)(F)F`, the inhibition was 27.2%.

For `CC(C)Cn1c(-c2ccccc2)c[nH]c1=S`, the inhibition is 4.66%.

Consider `CCC(C)c1ccccc1NC(=O)CN(C)CC(=O)Nc1ccccc1SC` (centres undefined), for which the inhibition was 36.5% (active).

As to `C=CCn1c(=S)[nH]c2sc3c(c2c1=O)CCCCC3`, the inhibition was 8.8%.

On to `C/C(=N\NC(=O)Cc1cccn1C)c1ccc(O)cc1`, for which the inhibition is -12.8%.

As for `CCN(CC)CCNC(=O)c1ccc(Nc2cc(Nc3ccccc3C(=O)NC)c(C(F)(F)F)cn2)nc1`, the inhibition was 96.8% (active).

For the molecule `COc1cc(OC)c(OC)cc1CN1CCN(c2ccccc2F)CC1`, the inhibition was 2.95%.

For `COc1cccc(/C=N/NC(=O)c2cccc(NC(=O)c3ccc(F)cc3)c2)c1O`, the inhibition is 28.7%.

For `CC(=O)Nc1ccc(Nc2nc(-c3ccccc3)nc3c2ncn3C(C)C)cc1`, the inhibition was 18%.

Take `O=C(Nc1ccc2ccccc2c1)c1ccc2c(c1)C(=O)N(N1C(=O)c3ccccc3C1=O)C2=O`: the inhibition is 2.19%.
